# Compound activity (PubChem)
# Rango dissoc inh: inhibition of RanGTP-driven Rango-importin beta dissociation. Potency, µM (series often up to 46.1 µM), for inactives: at the top dose activity change, negative = inhibition. AID 540253. Biochemical FRET Rango-importin beta, RanGTP-induced dissociation. 340,000 tested, 0.071% active. O95149+P62826; calls by dose curve; also: % of control where 0% means no effect; nearly all actives have a fitted effect of over 45% in size
#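 Rango FRET biosensor (snurportin-1 IBB flanked by N-terminal EYFP and C-terminal CFP10) at 0.1 uM, with 0.25 uM importin beta in PBS, 1mM DTT, 0.02% Tween-20, 0.1% BSA. 0.6 uM Ran, 2mM GTP and 0.2 uM RCC1 were then added for 45 min at room temperature. Inhibition read as loss of FRET rise.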
# A549 viability: counter-screen for Nrf2 inhibitors: cytotoxicity in A549 cells. A549 ARE-Fluc cells, CellTiter-Fluor viability, 18-24 h. Potency, µM (doses to about 46 µM), for the others: top-dose activity change, negative = cytotoxicity, hits mostly inhibitors. 390,000 tested, 0.16% active; also: % is scaled to controls: 0 for no effect and ±100 for the full control effect
#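 Cytotoxicity counterscreen: CellTiter-Fluor fluorescence was measured in A549 ARE_Fluc cells after 18-24 h of compound exposure in a concentration series. The subsequent BugLite luminescent read reports ARE-luciferase activity.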
# Nrf2 block: Nrf2 pathway inhibition; A549 ARE-Fluc reporter, luciferase luminescence, 18-24 h; Potency, µM (series often up to 46 µM), for inactives: top-dose activity change, negative = inhibition, usual class: inhibitors; 360,000 tested, 2.1% active; also: % is scaled to controls: 0 for no effect and ±100 for the full control effect; nearly all actives have a fitted effect of over 60% in size
#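 Nrf2 activity is the BugLite luminescence, read 15 min after reagent at room temperature, following CellTiter-Fluor cytotoxicity readout (30 min, 37C). Compound titrations were applied for 18-24 h to 5000 A549 ARE_Fluc cells/well in 5% FBS OPTI-MEM.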
# Nrf2 ARE act: Nrf2 pathway activation; AREc32 ARE-luciferase reporter (MCF7-derived line), luminescence, 24 h; Potency, µM (top dose mostly 46.1 µM), for the others: at the highest dose activation, usual class: activators; AID 624171; 410,000 tested, 0.31% active; also: % of control where 0% means no effect; nearly all actives have a fitted effect of over 65% in size
#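 ARE activation measured as luciferase luminescence (Steady-Glo, 30 min RT) in AREc32_Fluc cells after 24 hr compound exposure at 37 deg C, 5% CO2; cells seeded overnight at 1000/well in OPTI-MEM, 5% FBS.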
# Rango-impB inh: prevents formation of the Rango-importin beta complex | Q14974 | Rango CFP/YFP FRET sensor + importin beta, 45 min | Potency, µM (titrated, usually from 92.2 µM), for the others: at the highest dose inhibition of complex formation | 340,000 tested, 0.031% active; calls by dose curve;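 also: 0% = DMSO wells and 100% = buffer wells lacking importin beta; nearly all actives have a fitted effect of over 15% in size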
# Target sequence (Q14974 whole entry, looked up): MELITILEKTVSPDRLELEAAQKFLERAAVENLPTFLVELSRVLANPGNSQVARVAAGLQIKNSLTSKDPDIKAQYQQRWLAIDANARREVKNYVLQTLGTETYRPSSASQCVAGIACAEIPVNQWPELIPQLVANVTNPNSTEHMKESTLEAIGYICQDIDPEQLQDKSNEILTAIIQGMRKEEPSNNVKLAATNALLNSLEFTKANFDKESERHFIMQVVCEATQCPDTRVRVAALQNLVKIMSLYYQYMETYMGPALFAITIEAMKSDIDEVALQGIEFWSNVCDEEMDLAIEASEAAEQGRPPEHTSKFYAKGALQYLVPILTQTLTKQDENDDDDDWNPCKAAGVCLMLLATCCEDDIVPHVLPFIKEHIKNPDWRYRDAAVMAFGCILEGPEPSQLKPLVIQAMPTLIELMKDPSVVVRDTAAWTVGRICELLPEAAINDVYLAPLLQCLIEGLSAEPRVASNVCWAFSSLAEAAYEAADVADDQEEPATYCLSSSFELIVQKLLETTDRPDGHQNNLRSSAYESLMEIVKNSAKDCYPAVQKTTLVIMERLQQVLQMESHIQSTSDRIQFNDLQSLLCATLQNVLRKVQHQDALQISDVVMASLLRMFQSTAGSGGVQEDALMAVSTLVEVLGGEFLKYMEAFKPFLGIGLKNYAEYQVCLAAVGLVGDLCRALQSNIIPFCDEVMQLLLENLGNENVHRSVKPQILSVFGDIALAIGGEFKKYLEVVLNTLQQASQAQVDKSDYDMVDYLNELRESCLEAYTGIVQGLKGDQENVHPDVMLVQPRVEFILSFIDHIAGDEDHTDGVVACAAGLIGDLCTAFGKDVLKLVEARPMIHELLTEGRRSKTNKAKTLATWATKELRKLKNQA
#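 Inhibition scored from the CFP 486 nm/YFP 530 nm FRET ratio 45 min after adding 0.125 microM importin beta to 50 nM Rango biosensor preincubated 5 min with compound (room temperature, PBS with DTT, Tween-20, BSA). No-importin wells as positive control.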
# The depositor's hits bear a star; ? = inconclusive; . = not tested or not shown; ! = not active in a repeat. Most compounds without a hit are left out; they make up all but 2.3% or so of the library. Unless noted, calls follow the shape of the dose curve; as a rule, active = well fitted curve in the direction sought with a large enough effect; inconclusive = small, poorly fitted or top-dose-only effect, or another doubt; inactive = no such curve, though single readings can be large; an effect the other way counts as inactive or inconclusive. Potency is read from the fitted curve at half-maximal effect.
SMILES,Rango dissoc inh,A549 viability,Nrf2 block,Nrf2 ARE act,Rango-impB inh
Cc1ccc(-c2nnn(CC(=O)N(Cc3cccs3)C(C(=O)NC3CCCC3)c3ccncc3)n2)cc1 (centres undefined),-25%,-17%,6.5µM*,5%,?
COc1ccc(-c2nc(N3CCN(S(=O)(=O)c4ccccc4)CC3)c3ccccc3n2)cc1,.,-5%,-14%,.,.
COc1ccc2[nH]c3c(N4CC(C)OC(C)C4)ncnc3c2c1 (centres undefined),-14%,-4%,-18%,4%,2%
O=C(COc1ccc2c(-c3ccccc3)cc(=O)oc2c1)Nc1ccc(CN2CCOCC2)cc1,-2%,7%,-8%,0%,3%
c1ccc(-c2nc(-c3ccco3)n3ccccc23)cc1,?,5%,3%,11µM*,?
CC(C)(C)c1ccc(NC(=O)CSc2nnc3scc(-c4ccccc4)n23)cc1,.,-1%,16µM*,1%,.
Cc1cc2c(s1)c1cnn(Cc3cccc(Cn4ncc5c6sc(C)cc6n(C)c5c4=O)c3F)c(=O)c1n2C,.,1%,-3%,.,.
CC(OC(=O)CCCSc1nc2ccccc2s1)C(=O)NC(N)=O (centres undefined),11%,5%,16µM*,-1%,0%
CC(N=C1NS(=O)(=O)c2ccccc21)C(=O)Nc1ccc(F)cc1Cl (centres undefined),-10%,-5%,-5%,0%,1%
Cc1cccc(C)c1NC(=O)CN(C)C(=O)COc1cccc2c1OC(C)(C)C2,6%,4%,5%,1%,0%
O=C1CCCCC1Nc1ccc2ccccc2c1 (centres undefined),7%,?,18µM*,5%,6%
c1ccc(CCNc2ncnc3sccc23)nc1,3%,?,8.2µM*,2%,-6%
COc1ccc(C)cc1NC(=O)C(=O)NCC(c1cccnc1)N1CCN(c2ccccc2F)CC1 (centres undefined),.,-7%,-24%,3%,.
COc1ccc(C2CC(=O)NC(NC(=O)c3ccc(Br)cc3)=N2)c(OC)c1OC (centres undefined),.,10%,12%,0%,.
CCn1c(CNC(=O)COc2ccc(C(C)C)cc2)nnc1SCC(=O)Nc1ccccc1C(C)C,-9%,-22%,16µM*,3%,4%
Cc1cc(C)n(-c2ccc(C(=O)Nc3cccc(S(=O)(=O)N(C)C)c3)cc2)n1,23%,-15%,18µM*,-1%,-3%
COc1cc2nc(SCc3ccc(Cl)cc3)n3nc(CCn4nc(C)cc4C)nc3c2cc1OC,.,14%,3%,-1%,.
COc1ccc2c(CNCCc3cccs3)c(C(=O)O)n(Cc3ccccc3C)c2c1,.,-6%,0%,1%,.
COc1ccc(C(=O)CCC(C)(C)[N+](=O)[O-])cc1,-6%,1%,?,0%,-6%
CCOC(=O)CN1C(C(=O)c2ccccc2)=C(OC(=O)c2ccccc2)c2ccccc2S1(=O)=O,.,-16%,?,5%,.
CN(CC(=O)Nc1ccc(F)cc1)C(=O)c1cccc(S(=O)(=O)N2CCN(c3ccccc3)CC2)c1,-5%,-18%,?,2%,0%
COc1ccc(C(=O)/C(=C\c2ccco2)N2C=CC=CC2=C(C#N)C#N)cc1,-5%,18µM*,?,?,?
CC(=O)OCC(NC(=O)C1CCCN1C(=O)OC(C)(C)C)C1OC(n2cc(F)c(=O)[nH]c2=O)C(OC(C)=O)C1OC(C)=O (centres undefined),.,0%,20%,.,.
Cc1ccc(-c2csc(N3CCC(NS(=O)(=O)c4ccc5c(c4)OCCO5)CC3)n2)cc1,3%,?,15µM*,7%,1%
CCC(Sc1nncn1C)C(=O)Nc1nnc(-c2ccccc2Cl)s1 (centres undefined),-8%,2%,5%,21%,1%
CCOC(=O)C1CCCN(c2c(C(=O)c3ccc(C)cc3)cnc3ccc(OCC)cc23)C1 (centres undefined),.,?,23µM*,0%,.
COc1ccccc1CNC(=O)C(=O)NCC(c1cccnc1)N1CCN(c2ccc(F)cc2)CC1 (centres undefined),.,?,21µM*,0%,.
O=C(Nc1ccc(F)cc1Cl)C1CCN(c2ncnc3c2nc2n3CCCCC2)CC1,.,2%,-9%,-1%,.
